# Assay results reported in PubChem BioAssay (EPA / NIEHS).
# Values joined by “and” are separate entries in the source; they are usually repeats but may differ in a detail not shown here. Equal entries are not always repeated. Inconclusive results are not listed. Active and inactive are the calls of the source. The calls were made as follows, unless noted: active = hit-call score of the fitted dose curve at least 0.9, where 1 is the maximum; inconclusive = response in the unintended direction; inactive = score below 0.9.
# Legend:
# [1] = Tanguay_ZF_120hpf_NC_legacy: (Legacy) Oregon State University Tanguay Lab 120 Hour Post-fertilization zebrafish Assay for Notochord and Tail Malformation (AID 2283656)
# Outline: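 Dechorionated Tropical 5D wild-type zebrafish embryos, one per well from 6 hpf, statically exposed to 120 hpf at 28C in 0.64% DMSO final. Notochord distortion scored present/absent by brightfield; dead embryos excluded.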
# [2] = test system: Thyroperoxidase (TPO), gene 54314; assay: CCTE_Simmons_AUR_rTPO: CCTE's Amplex UltraRed Assay for Thyroperoxidase (TPO) Inhibition, Simmons Lab (AID 2283662);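 also: potency for loss of signal meaning inhibition of peroxidase activity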
# Outline: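 Rat thyroid microsomes (5 ug protein) with 25 uM Amplex UltraRed and 300 uM H2O2 in 200 mM phosphate buffer, 30 min at 37C in dark; fluorescence 544/590 nm. Eight concentrations, 5 nM–87.5 uM final, 0.5% DMSO, triplicate biological replicates.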
# [3] = CCTE_Simmons_CellTiterGLO_HEK293T: Viability Assessment in CCTE's Assays for Thyroperoxidase (TPO) Inhibition, Simmons Lab (AID 2283665);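 as to AC50: cells exposed to compound for 24 h before readout; actives reduce ATP signal below DMSO vehicle meaning cytotoxicity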
# Outline: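 HEK293T, 10 000 cells/well, DMEM + 1% FBS; 8-pt titration 5 nM–87.5 uM [final], 0.5% DMSO; 24 hr, 37C, 5% CO2; CellTiter-Glo luminescence; n=3 biological replicates.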
# [4] = Tanguay_ZF_120hpf_TR_legacy: (Legacy) Oregon State University Tanguay Lab 120 Hour Post-fertilization zebrafish Assay for Touch Response (AID 2283667)
# Outline: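 Tropical 5D wild-type zebrafish embryos were exposed statically in sealed, foil-covered plates at 28C until 120 hpf, with 0.64% (vol/vol) final DMSO. Touch response was scored as present or absent; embryos that died were not scored.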
# [5] = STM_H9_OrnithineISnorm_perc: Stemina devTOX quickPredict H9 human embryonic stem cell (hESC)-based Assay for Ornithine (ORN) Metabolite Biomarker, Normalized (AID 2283712; active = hit-call score of the fitted dose curve at least 0.9, where 1 is the maximum; inactive = score below 0.9;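 also: ornithine released into spent medium during last day measured by mass spectrometry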)
# Outline: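 H9 human embryonic stem cells kept pluripotent receive test chemical over 72 h, refreshed daily by media exchange. Media from the closing 24 h is deproteinized and analysed by UPLC-HRMS on an amide column; ornithine signal is scaled to labelled standard and vehicle.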
# [6] = STM_H9_CystineISnorm_perc: Stemina devTOX quickPredict H9 human embryonic stem cell (hESC)-based Assay for Cystine (CYSS) Metabolite Biomarker, Normalized (AID 2283713; active = hit-call score of the fitted dose curve at least 0.9, where 1 is the maximum; inactive = score below 0.9)
# Outline: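 H9 hESC, pluripotent; compound 72h, re-dosed q24h with medium change. Last-24h medium → 40% acetonitrile deproteinization → UPLC-HRMS. CYSS area / C13-CYSS standard, then % of 0.1% DMSO median.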
# [7] = STM_H9_OrnCyssISnorm_ratio: Stemina devTOX quickPredict H9 human embryonic stem cell (hESC)-based Assay for Ornithine (ORN):Cystine (CYSS) Ratio (AID 2283714)
# Outline: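 Undifferentiated H9 hESCs were exposed to compound for 72h with media and chemical replaced every 24h. Final 24-h conditioned media were deproteinized and analysed by UPLC-HRMS. ORN and CYSS peak areas were normalized to C13 internal standards and the ratio taken versus 0.1% DMSO.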
# [8] = CEETOX_H295R_MTT_cell_viability: Viability Assessment in the CeeTox HT-H295R MTT Assay (AID 2283718; active = hit-call score of the fitted dose curve at least 0.9, where 1 is the maximum; inactive = score below 0.9;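 as to AC50: curve fitted both ways so AC50 may mark viability loss or gain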)
# Outline: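 H295R cells prestimulated 48 h with 10 uM forskolin, then exposed 48 h to test chemical (0.1% DMSO final). Viability by MTT (0.5 mg/ml, 4 h, 37 C), absorbance 570/650 nm; percent change versus DMSO, bidirectional fit.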
# [9] = Tanguay_ZF_120hpf_ActivityScore_legacy: (Legacy) Oregon State University Tanguay Lab 120 Hour Post-fertilization zebrafish Assay Score for Activity (AID 2283742)
# Outline: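 Tropical 5D wild-type zebrafish embryos, dechorionated with pronase at 4 hpf, were exposed singly from 6 hpf to 120 hpf statically at 28C in 0.64% DMSO. Malformations and mortality were scored as binary by brightfield, with the activity score combining 18 morphology components.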
# [10] = Tanguay_ZF_120hpf_SWIM_legacy: (Legacy) Oregon State University Tanguay Lab 120 Hour Post-fertilization zebrafish Assay for Swim Bladder Malformation (AID 2283654);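 also: swim bladder malformation in each larva scored yes or no under brightfield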
# Outline: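 Dechorionated Tropical 5D wild-type embryos, placed singly from 6 hpf, were statically exposed at 28C to 120 hpf with 0.64% DMSO final; swim bladder malformation was scored present/absent by brightfield microscopy, gain of signal relative to DMSO controls.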
# [11] = Tanguay_ZF_120hpf_TRUN_legacy: (Legacy) Oregon State University Tanguay Lab 120 Hour Post-fertilization zebrafish Assay for Truncated Body (AID 2283655)
# Outline: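 Binary presence/absence of truncated body is recorded at 120 hpf by brightfield, with non-mortality endpoints skipped after death. Exposure is static from 6 hpf in sealed dark plates at 28C, using dechorionated wild-type zebrafish, 0.64% DMSO.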
# [12] = CCTE_Padilla_ZF_144hpf_TERATOSCORE: (Legacy) CCTE's 144 Hour Post-fertilization zebrafish Assay Teratoscore, Padilla Lab (AID 2283679; active = hit-call score of the fitted dose curve at least 0.9, where 1 is the maximum; inactive = score below 0.9;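 as to AC50: zebrafish embryos with chorions exposed by immersion from 6-8 hpf to 5 dpf with daily renewal; teratogenicity score from eye scoring of death hatching and malformations at 144 hpf; higher score means more developmental defects relative to DMSO baseline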)
# Outline: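 Larvae scored by eye at 144 hpf for death, hatching and malformations after a day in clean Hanks'. Before that, daily-renewed exposure at 80 uM (0.4% DMSO, 26C) from roughly 6-8 hpf through 5 dpf, 4 embryos per chemical.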
# [13] = test system: Thyroperoxidase (TPO), gene 445522; assay: CCTE_Simmons_GUA_TPO: CCTE's Guaiacol Assay for Thyroperoxidase (TPO) Inhibition, Simmons Lab (AID 2283750)
# Outline: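 Porcine thyroid microsomes (25 ug) in 200mM potassium phosphate, preincubated 30 s at 37C with compound (8 concentrations, 5 nM–87.5 uM) and 35mM guaiacol; 1mM H2O2 starts reaction. Absorbance change at 450nm over first 80 s; loss of signal versus DMSO, three replicates.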
# [14] = read-out: solute carrier (SLC10A1), SLC10A1 (gene 6554); assay: LTEA_HepaRG_SLC10A1: Life Technologies and Expression Analysis (LTEA) Assay for solute carrier (SLC10A1) using HepaRG (AID 2283657; active = hit-call score of the fitted dose curve at least 0.9, where 1 is the maximum; inactive = score below 0.9); settings: mRNA level, 48 h; actives raise or lower the signal
# Outline: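 Differentiated HepaRG cells were plated 48 h, then exposed in serum-free induction medium for 48 h to 8 concentrations (top 100 uM, half-log steps, 0.5% DMSO). SLC10A1 mRNA was quantified by qRT-PCR normalized to ACTB, GAPDH, POLR2A; bidirectional fit versus DMSO.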
# [15] = read-out: matrix metalloproteinase-1 (MMP1), MMP1 (gene 4312); assay: LTEA_HepaRG_MMP1: Life Technologies and Expression Analysis (LTEA) Assay for matrix metalloproteinase-1 (MMP1) using HepaRG (AID 2283658; active = hit-call score of the fitted dose curve at least 0.9, where 1 is the maximum; inactive = score below 0.9); settings: mRNA level, 48 h; actives raise or lower the signal
# Outline: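 qRT-PCR (TaqMan, Fluidigm arrays) of MMP1 transcript, normalized against three housekeeping genes and fitted in both directions relative to 0.5% DMSO vehicle. Human HepaRG cultures received duplicate 48 h exposures across 8 points, highest 100 uM with half-log steps.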
# [16] = read-out: Cytochrome P450 (CYP24A1_1), CYP24A1 (gene 1591); assay: LTEA_HepaRG_CYP24A1_1: Life Technologies and Expression Analysis (LTEA) Assay for Cytochrome P450 (CYP24A1_1) using HepaRG (AID 2283671; active = hit-call score of the fitted dose curve at least 0.9, where 1 is the maximum; inactive = score below 0.9); settings: mRNA level, 48 h; actives raise or lower the signal
# Outline: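 HepaRG, 48 h exposure, 8-pt half-log series from 100 uM in 0.5% DMSO, duplicates. Readout: TaqMan qRT-PCR of CYP24A1 mRNA, housekeeping-normalized (ACTB/GAPDH/POLR2A). Bidirectional curve fit vs DMSO baseline.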
# [17] = ArunA_CellTiter_hNC: Viability Assessment in the ArunA Biomedical's Oris Neural Crest (hNC) Cell Migration Assay (AID 2283752)
# Outline: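 Cell titer was measured with the CellTiter Aqueous One reagent after 72 h of chemical dosing. Cells were H9-derived embryonic neural crest stem cells seeded on Matrigel, 60,000 per well, and given 16 h at 37C beforehand.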
# [18] = ArunA_CellTiter_hNP: Viability Assessment in the ArunA Biomedical's Oris Neural Crest (hNC) Cell Migration Assay (AID 2283753)
# Outline: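 H9-derived hNP1 neuroprogenitors, 60,000/well on Matrigel, cultured 16 h, then 72 h chemical exposure in test medium. Cell titer via CellTiter Aqueous One; positive-direction fit vs DMSO.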
# [19] = ArunA_Migration_hNP: ArunA Biomedical's Oris Neuroprogenitor (hNP) Cell Migration Assay (AID 2283754)
# Outline: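 Human H9-derived hNP1 neuroprogenitors on Matrigel with LIF/bFGF, plated around seeding stoppers for 16 h at 37C; stoppers removed at start of 72 h chemical exposure. Calcein-AM staining, fluorescence 494/517 nm in detection zone; loss-of-signal vs DMSO; cytochalasin D control.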
# [20] = ArunA_Migration_hNC: ArunA Biomedical's Oris Neural Crest (hNC) Cell Migration Assay (AID 2283755)
# Outline: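 Human H9-derived neural crest stem cells, 60,000/well on Matrigel, 16 h at 37C, then 72 h chemical exposure after seeding-stopper removal. Migration into detection zone read as calcein-AM fluorescence (ex494/em517), relative to DMSO.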
structure (smiles),measurement,setting,value
CCOC(=O)c1ccc(C2CCC(NC[C@H](O)COc3ccc(O)c(NS(C)(=O)=O)c3)CC2)cc1 (stereo not given in full),outcome,[1],inactive
same,AC50,[2],1.12 µM (active)
same,AC50,[3],18.3 µM (active)
same,outcome,[4],inactive
same,outcome,[5],inactive
same,AC50,[6],1.37 µM (active)
same,AC50,[7],1.42 µM (active)
same,outcome,[8],inactive
same,outcome,[9],inactive
Nc1nc2ncc(CNc3ccc(C(=O)N[C@@H](CCC(=O)O)C(=O)O)cc3)nc2c(=O)[nH]1,outcome,[10],inactive
same,outcome,[11],inactive
same,AC50,[2],20.5 µM (active)
same,outcome,[3],inactive
same,outcome,[12],inactive
same,outcome,[5],inactive
same,outcome,[6],inactive
same,outcome,[9],inactive
same,outcome,[13],inactive
O=C(NS(=O)(=O)/C=C/c1ccccc1)c1ccc(F)cc1Cl,outcome,[11],inactive
same,outcome,[1],inactive
same,outcome,[4],inactive
same,outcome,[12],inactive
same,AC50,[8],11.2 µM (active)
same,outcome,[9],inactive
O=C(CCCCCCCCc1cccnc1)N1CCC(C=C(c2ccccc2)c2ccccc2)CC1,outcome,[10],inactive
same,outcome,[11],inactive
same,AC50,[2],27.6 µM (active)
same,AC50,[3],5.13 µM (active)
same,outcome,[4],inactive
same,AC50,[12],14.2 µM (active)
same,outcome,[9],inactive
CC(=O)OC[C@H]1O[C@@](COC(C)=O)(O[C@H]2O[C@H](COC(C)=O)[C@@H](OC(C)=O)[C@H](OC(C)=O)[C@H]2OC(C)=O)[C@@H](OC(C)=O)[C@@H]1OC(C)=O,outcome,[11],inactive
same,outcome,[1],inactive
same,outcome,[4],inactive
same,outcome,[9],inactive
O=C(O)CCN(C1(C(=O)NO)CCCC1)S(=O)(=O)c1ccc(Oc2ccc(F)cc2)cc1,outcome,[10],inactive
same,outcome,[1],inactive
same,AC50,[2],27.7 µM (active)
same,outcome,[3],inactive
same,outcome,[4],inactive
same,outcome,[9],inactive
Cc1ccc(O)cc1,outcome,[11],inactive
same,outcome,[1],inactive
same,outcome,[4],inactive
same,outcome,[8],inactive
same,outcome,[9],inactive
CCCCCCCCO,outcome,[10],inactive
same,outcome,[11],inactive
same,outcome,[4],inactive
same,outcome,[8],inactive
same,outcome,[9],inactive
CC(C)CC(C)(O)C#CC(C)(O)CC(C)C (stereo not given),outcome,[1],inactive
same,outcome,[4],inactive
same,AC50,[5],75 µM (active)
same,AC50,[6],60.1 µM (active)
same,AC50,[7],63.2 µM (active)
same,outcome,[8],inactive
same,outcome,[9],inactive
CC(O)CN(CCN(CC(C)O)CC(C)O)CC(C)O (stereo not given),outcome,[10],inactive
same,outcome,[11],inactive
same,outcome,[4],inactive
same,outcome,[9],inactive
CC(=O)c1ccc2c(c1)[C@H](NC(=O)c1ccc(F)cc1)[C@@H](O)C(C)(C)O2,outcome,[10],inactive
same,outcome,[11],inactive
same,outcome,[4],inactive
same,outcome,[9],inactive
CCOC(=O)CC(CC(=O)OCC)(OC(C)=O)C(=O)OCC,outcome,[10],inactive
same,outcome,[4],inactive
same,outcome,[12],inactive
same,outcome,[9],inactive
CC(C)c1cccc(C(C)C)c1N1C(=O)c2ccc(O)cc2C1=O,outcome,[10],inactive
same,AC50,[14],78.7 µM (active)
same,outcome,[15],inactive
same,outcome,[4],inactive
same,outcome,[16],inactive
same,AC50,[12],4.71 µM (active)
same,AC50,[5],27.8 µM (active)
same,AC50,[6],24 µM (active)
same,AC50,[7],14.9 µM (active)
same,AC50,[8],3.83 µM (active)
same,AC50,[9],29.5 µM (active)
same,AC50,[17],4.05 µM (active) and 11.8 µM (active)
same,AC50,[18],20.7 µM (active)
same,AC50,[19],7.81 µM (active) and 3.04 µM (active)
same,AC50,[20],7.71 µM (active) and 2.24 µM (active)
CC1(C)C(=O)N(Br)C(=O)N1Br,outcome,[10],inactive
same,outcome,[1],inactive
same,outcome,[4],inactive
same,outcome,[12],inactive
same,outcome,[9],inactive
CCOC(=O)COc1ccc2c(c1)CC(NCC(O)c1cccc(Cl)c1)CC2 (stereo not given),outcome,[10],inactive
same,outcome,[11],inactive
same,outcome,[4],inactive
same,AC50,[12],6.13 µM (active)
same,AC50,[9],30 µM (active)
Cc1[nH]cnc1C[C@H]1CCc2c(C)c3ccccc3n2C1=O,outcome,[10],inactive
same,outcome,[1],inactive
same,AC50,[2],27.6 µM (active)
same,outcome,[4],inactive
same,AC50,[12],13.8 µM (active)
same,outcome,[9],inactive
Cn1cnc([N+](=O)[O-])c1Sc1ncnc2nc[nH]c12,outcome,[11],inactive
same,outcome,[1],inactive
same,AC50,[2],30.4 µM (active)
same,AC50,[3],1.09 µM (active)
same,outcome,[4],inactive
same,AC50,[5],3.25 µM (active)
same,AC50,[6],3.49 µM (active)
same,AC50,[7],3.28 µM (active)
same,outcome,[9],inactive
